Each structure is given as a SMILES string. Inconclusive results are not listed. A number with no mark means an inactive call. The source made the active and inactive calls. The call rests on the fitted dose curve; in most records, active means well fitted curve in the direction sought with a large enough effect; inconclusive means small, poorly fitted or top-dose-only effect, or another doubt; inactive means no such curve, though single readings can be large; an effect the other way counts as inactive or inconclusive.

One test addresses Furin (Homo sapiens) (UniProt P09958). Nature of the test: Furin counterscreen qHTS for Zika virus inhibitors (AID 1347149). Further: nearly all actives have a fitted effect of over 70% in size. Further: potency means the concentration at half of the fitted maximal effect.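 On activity change, negative = inhibition: purified recombinant full-length human furin enzyme at 5 nM; fluorescence gain from furin cutting a BOC-RVRR-AMC peptide substrate over 15 min; top concentration of the series differs between compounds; plate controls were no-inhibitor control for no effect and no-enzyme control for full effect.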 The method in brief: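 Counterscreen measures cleavage of 2 microM BOC-RVRR-AMC, below its ~15 microM Km, by 5 nM full-length human furin at pH 7.0 after a 15-min compound preincubation. Inhibition derives from the 15-min fluorescence increase at 37C.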
Test [1] is described as follows: Confirmatory screen GU Rhodamine qHTS for Zika virus inhibitors qHTS (AID 1347157). Further: nearly all actives have a fitted effect of over 70% in size. Further: potency means the concentration at half of the fitted maximal effect.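 On activity change, negative = inhibition: plate controls were no-inhibitor wells for no effect and no-enzyme wells for full effect.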 In outline: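 Percent inhibition derives from the 15-min fluorescence change (ex 480, em 540 nm), normalized to no-enzyme and no-inhibitor wells. Reactions contained 25 nM NS2B-NS3 complex and 1.5 microM substrate in 10 mM Tris-HCl pH 8.0.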
Test [2] is described as follows: ZIKV-mCherry secondary qHTS for Zika virus inhibitors (AID 1347158). Further: potency means the concentration at half of the fitted maximal effect. On activity change, negative = inhibition: top concentration of the series differs between compounds. The method in brief: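 Compounds were tested in Vero monkey kidney cells infected with recombinant mCherry-expressing Zika virus at MOI 1 for 48-72 h at 37 °C. Fixed cells were nuclear-stained and imaged, and infection rate was taken as the fraction of mCherry-positive cells.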
Test [3] can be described thus: Confirmatory screen NINDS Rhodamine qHTS for Zika virus inhibitors (AID 1347161). Further: nearly all actives have a fitted effect of over 60% in size. Further: potency means the concentration at half of the fitted maximal effect.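 On activity change, negative = inhibition: purified Zika NS2B-NS3 protease with linked NS2B cofactor domain and Rhodamine110 peptide substrate; series mostly up to about 110 µM; plate controls were no-inhibitor control for no effect and no-enzyme control for full effect.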 In outline:
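In 10 mM Tris-HCl pH 8.0 containing 0.01% Tween 20, linked NS2B-NS3 protease (25 nM final) is exposed to test compounds for 15 min. Cleavage of 1.5 microM Rhodamine110 substrate is tracked by fluorescence over 15 min.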

Test [4] has as its system Zika virus NS2B-NS3 protease (linked). Briefly: 384 well plate NINDS AMC confirmatory qHTS for Zika virus inhibitors (AID 1347163). Further: nearly all actives have a fitted effect of over 50% in size. Further: potency means the concentration at half of the fitted maximal effect.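 On activity change, negative = inhibition: linked protease at 5 30 or 60 nM final depending on run; fluorescence of AMC released from Ac-VKTGKR-AMC peptide cleaved by the protease; top concentration of the series differs between compounds; 0% = no-inhibitor control and -100% = no-enzyme control.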 In outline: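 Fluorescence at 355/460 nm was read after 25 minutes of cleavage of 30 microM Ac-VKTGKR-AMC at room temperature, in the dark. Before substrate addition, compounds (up to 1 mM final) sat ~15 minutes with 5, 30 or 60 nM linked protease. Signals were normalized to no-enzyme and no-inhibitor wells.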

Test [5] has as its system Zika virus NS2B-NS3 protease (linked construct). Nature of the test: 384 well plate NINDS Rhodamine confirmatory qHTS for Zika virus inhibitors (AID 1347164).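 Further: fluorescence from protease cleavage of Ac-LKRR-rhodamine 110 substrate; potency means the concentration at half of the fitted maximal effect; nearly all actives have a fitted effect of over 65% in size.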 The method in brief: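 Linked protease at a final 5 nM, 30 nM or 60 nM was preincubated ~15 min with compounds, then given 10 microM Ac-LKRR-Rhodamine 110. Fluorescence (ex 485/em 538 nm) after 25 min in the dark at room temperature.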

The nature of test [6]: Tertiary RLuc qRT-PCR qHTS assay for Zika virus inhibitors (AID 1347169). Further: top concentration of the series differs between compounds; on the % scale 0 is the no-effect control and ±100 the full control effect; nearly all actives have a fitted effect of over 55% in size. In outline: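 Vero cells (1,000 per well) plated overnight at 37 degrees C, treated with compound in DMSO, then infected with recombinant ZIKV-RLuc (Cambodian) at MOI 1-2 for 48-72 hrs. Live-cell Renilla luciferase substrate added; luminescence read after 1-1.5 hrs.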
Test [7] deals with Rap guanine nucleotide exchange factor 3 (Homo sapiens) (UniProt O95398). Nature of the test: Confirmatory qHTS for antagonist of cAMP-regulated guanine nucleotide exchange factor 3 (EPAC1) (AID 1645880). Further: potency means the concentration at half of the fitted maximal effect; nearly all actives have a fitted effect of over 55% in size. The method in brief: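 Released BODIPY-GDP fluoresces less than Rap1-bound BODIPY-GDP; the signal is followed at 480/540 nm at 5-min intervals over 30 min, after 5 min at room temperature. Reactions contain 100 nM EPAC1, 250 nM RAP1B-BODIPY-GDP and 50 uM GDP; results are normalized to ATA and DMSO.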
Sequence of Rap guanine nucleotide exchange factor 3 (Homo sapiens) (O95398 whole entry, looked up): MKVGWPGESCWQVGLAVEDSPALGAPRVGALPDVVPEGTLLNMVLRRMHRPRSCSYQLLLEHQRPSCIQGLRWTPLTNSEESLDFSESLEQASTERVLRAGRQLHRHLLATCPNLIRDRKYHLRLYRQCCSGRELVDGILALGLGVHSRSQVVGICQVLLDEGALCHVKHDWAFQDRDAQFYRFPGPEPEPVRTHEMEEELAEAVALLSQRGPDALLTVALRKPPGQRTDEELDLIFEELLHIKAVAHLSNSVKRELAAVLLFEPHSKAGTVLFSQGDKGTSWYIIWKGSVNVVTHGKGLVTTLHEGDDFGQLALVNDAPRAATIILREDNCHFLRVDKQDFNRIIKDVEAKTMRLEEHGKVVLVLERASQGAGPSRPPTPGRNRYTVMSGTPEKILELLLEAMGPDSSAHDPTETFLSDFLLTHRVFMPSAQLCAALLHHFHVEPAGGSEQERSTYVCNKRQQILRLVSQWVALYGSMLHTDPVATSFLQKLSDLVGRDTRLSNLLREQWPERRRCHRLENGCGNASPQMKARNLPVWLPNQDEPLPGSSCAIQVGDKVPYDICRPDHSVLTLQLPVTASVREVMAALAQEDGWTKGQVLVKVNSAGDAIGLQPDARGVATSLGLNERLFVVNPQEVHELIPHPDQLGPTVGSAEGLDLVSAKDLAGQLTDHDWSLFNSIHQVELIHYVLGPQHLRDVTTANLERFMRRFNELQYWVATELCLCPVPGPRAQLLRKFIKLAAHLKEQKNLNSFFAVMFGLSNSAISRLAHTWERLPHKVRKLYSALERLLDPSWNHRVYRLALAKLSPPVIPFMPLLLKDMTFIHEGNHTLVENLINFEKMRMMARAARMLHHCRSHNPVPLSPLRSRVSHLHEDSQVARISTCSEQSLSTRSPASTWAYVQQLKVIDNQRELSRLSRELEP

Test [8] shares this target. Nature of the test: Confirmatory qHTS for agonist of cAMP-regulated guanine nucleotide exchange factor 3 (EPAC1) (AID 1645881).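 Further: EPAC1 catalysed release of BODIPY-GDP from Rap1B seen as fluorescence loss; 100% = effect of cAMP agonist control; nearly all actives have a fitted effect of over 75% in size.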
Test [9] addresses Rap guanine nucleotide exchange factor 4 (Homo sapiens) (UniProt Q8WZA2). Briefly: Confirmatory qHTS for agonist of cAMP-regulated guanine nucleotide exchange factor 4 (EPAC2) (AID 1645884).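 Further: nucleotide exchange releases bodipy-GDP from Rap1 and this lowers its fluorescence; on the % scale 0 is the no-effect control and ±100 the full control effect; nearly all actives have a fitted effect of over 65% in size.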
For test [10] the target is unchanged. Briefly: Confirmatory qHTS for antagonist of cAMP-regulated guanine nucleotide exchange factor 4 (EPAC2) (AID 1645885). Further: on the % scale 0 is the no-effect control and ±100 the full control effect; nearly all actives have a fitted effect of over 25% in size.
The target of test [11] is Rap guanine nucleotide exchange factor 3 (Homo sapiens) (UniProt O95398). Briefly: Counterscreen qHTS for agonist of cAMP-regulated guanine nucleotide exchange factor 3 (EPAC1) (AID 1645889). Further: % of control where 0% means no effect; nearly all actives have a fitted effect of over 40% in size. The method in brief: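 Measured: fluorescence of BODIPY-GDP bound to Rap1B, which falls as exchange proceeds. Conditions include 50 uM competing GDP, 5 and 30 min reads, and a later cAMP challenge for antagonist detection.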

Sequence of Furin (Homo sapiens) (P09958 whole entry, looked up): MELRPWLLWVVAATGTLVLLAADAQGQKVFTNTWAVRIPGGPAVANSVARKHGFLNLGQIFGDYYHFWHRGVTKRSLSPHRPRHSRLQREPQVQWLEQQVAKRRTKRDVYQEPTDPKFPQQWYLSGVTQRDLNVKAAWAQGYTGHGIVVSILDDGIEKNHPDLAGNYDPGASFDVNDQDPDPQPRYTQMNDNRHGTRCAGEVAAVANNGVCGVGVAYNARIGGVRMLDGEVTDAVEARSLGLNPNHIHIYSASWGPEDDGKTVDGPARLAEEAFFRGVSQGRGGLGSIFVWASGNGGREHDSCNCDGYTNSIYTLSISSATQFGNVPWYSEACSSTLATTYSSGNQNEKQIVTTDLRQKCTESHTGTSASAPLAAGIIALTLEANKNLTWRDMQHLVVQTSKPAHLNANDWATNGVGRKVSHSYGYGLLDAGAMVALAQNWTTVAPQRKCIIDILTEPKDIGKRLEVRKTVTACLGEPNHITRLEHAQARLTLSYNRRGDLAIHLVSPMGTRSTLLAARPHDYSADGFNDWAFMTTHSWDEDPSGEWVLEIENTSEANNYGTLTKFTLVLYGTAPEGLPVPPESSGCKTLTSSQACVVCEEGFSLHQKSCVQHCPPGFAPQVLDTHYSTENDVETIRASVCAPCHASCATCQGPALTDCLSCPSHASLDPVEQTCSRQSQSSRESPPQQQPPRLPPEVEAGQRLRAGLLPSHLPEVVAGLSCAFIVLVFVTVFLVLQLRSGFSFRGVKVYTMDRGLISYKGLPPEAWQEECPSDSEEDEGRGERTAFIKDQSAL
Sequence of Rap guanine nucleotide exchange factor 4 (Homo sapiens) (Q8WZA2 whole entry, looked up): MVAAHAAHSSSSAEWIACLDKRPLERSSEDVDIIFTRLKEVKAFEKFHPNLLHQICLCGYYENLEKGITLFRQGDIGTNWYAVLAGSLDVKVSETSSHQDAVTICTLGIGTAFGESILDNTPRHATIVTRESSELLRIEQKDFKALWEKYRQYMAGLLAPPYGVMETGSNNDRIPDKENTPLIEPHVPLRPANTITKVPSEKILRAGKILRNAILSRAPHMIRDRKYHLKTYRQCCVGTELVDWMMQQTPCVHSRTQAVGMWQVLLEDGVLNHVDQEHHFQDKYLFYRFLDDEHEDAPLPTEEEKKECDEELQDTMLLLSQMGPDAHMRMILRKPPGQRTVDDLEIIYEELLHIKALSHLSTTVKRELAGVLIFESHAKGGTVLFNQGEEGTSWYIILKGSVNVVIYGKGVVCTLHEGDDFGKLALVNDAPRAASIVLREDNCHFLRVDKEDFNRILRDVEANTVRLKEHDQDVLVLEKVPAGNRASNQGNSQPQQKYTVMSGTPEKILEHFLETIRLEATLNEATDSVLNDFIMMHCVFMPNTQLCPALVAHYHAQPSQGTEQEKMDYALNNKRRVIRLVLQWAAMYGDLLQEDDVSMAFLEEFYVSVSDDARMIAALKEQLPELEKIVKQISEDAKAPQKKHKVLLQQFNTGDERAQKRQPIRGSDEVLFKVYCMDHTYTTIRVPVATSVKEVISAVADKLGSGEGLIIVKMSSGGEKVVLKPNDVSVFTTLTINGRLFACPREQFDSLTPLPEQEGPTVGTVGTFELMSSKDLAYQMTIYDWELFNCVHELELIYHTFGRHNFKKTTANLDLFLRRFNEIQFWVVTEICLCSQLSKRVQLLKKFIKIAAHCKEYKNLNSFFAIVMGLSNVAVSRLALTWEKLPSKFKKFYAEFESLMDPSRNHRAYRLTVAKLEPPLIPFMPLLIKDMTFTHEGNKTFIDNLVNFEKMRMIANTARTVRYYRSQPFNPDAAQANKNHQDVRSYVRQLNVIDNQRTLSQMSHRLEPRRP

Regarding `O=C(O)c1c(-c2ccccc2)oc2ccc(OCc3ccc(Cl)c(Cl)c3)cc12`, the Potency is 66.3 µM (active) with Furin (Homo sapiens); 17.8 µM (active) in test [1]; 8.91 µM (active) in [2]; 3.98 µM (active) in test [3]; 17.8 µM (active) in [5]; 75.7 µM (active) in test [7]. Also, the Potency entry in [4], in test [6] and in test [11] was “inactive” each time. Moreover, the call in [8] and in test [9] was inactive. Besides, the activity change, negative = inhibition in [10] is 10.2% [at 12.7 µM].
As for `Cc1ccc(NC(=O)c2ccc3c(O)c(S(=O)(=O)c4ccc(Cl)cc4)c(=O)[nH]c3c2)cc1`, the Potency result (with Furin (Homo sapiens); in [2]) was “inactive” in each case. Moreover, the Potency in test [1] is 22.4 µM (active); in [4] it was 251 µM (active); in test [5], 35.5 µM (active).
Turning to `CC(NC(=O)C1CCN(S(=O)(=O)c2ccc3nc4c(c(C(=O)O)c3c2)CCCC4)CC1)c1ccccc1` (stereo unspecified), the Potency result (with Furin (Homo sapiens); in test [1]; in test [3]) was “inactive” in each case.
For the compound `Cc1ccc(NC(=O)CSc2ncccc2C(=O)Oc2ccccc2Cl)cc1Cl`, the Potency result (with Furin (Homo sapiens); in test [1]; in test [3]) was “inactive” throughout.
As to `CC(C)(C)c1ccc(S(=O)(=O)Nc2ccc(O)c(Sc3nc4ccccc4s3)c2)cc1`, the Potency entry with Furin (Homo sapiens) is “inactive”. For the same compound, the Potency is 35.5 µM (active) in test [1], 28.2 µM (active) in test [3] and 100 µM (active) in [5].
Regarding `CCOC(=O)c1ccc(Nc2nc3ccccc3nc2NS(=O)(=O)c2ccc(Cl)cc2)cc1`, the Potency result (with Furin (Homo sapiens); in test [4]) was “inactive” in each case. The Potency in test [1] is 3.16 µM (active); in [3] it was 3.55 µM (active).
Regarding `N#C/C(=C\c1ccc(Cl)cc1)c1nc(-c2cc3c(ccc4ccccc43)oc2=O)cs1`, the Potency entry (with Furin (Homo sapiens); in test [1]; in test [3]; in [6]) was “inactive” in each case.
Regarding `O=C(CNC(=O)c1ccc(Cl)cc1)OCc1cc(=O)n2nc(C3CCCCC3)sc2n1`, the Potency result (with Furin (Homo sapiens); in [1]; in [3]; in test [6]) was “inactive” throughout.
As for `Cc1ccc2nc(NS(=O)(=O)c3ccc(Cl)cc3)c(Nc3ccc(C(=O)O)cc3)nc2c1`, the Potency result with Furin (Homo sapiens) is “inactive”. In addition, the Potency in test [1] was 3.55 µM (active); in [3], 3.16 µM (active); in [4], 141 µM (active); in test [5], 12.6 µM (active).
With `CCOC(=O)c1c(-c2ccc(C)cc2)csc1NC(=O)c1cc(-c2ccc(Cl)cc2)on1`, the Potency result (with Furin (Homo sapiens); in [1]; in test [3]; in test [6]) was “inactive” throughout.
`COC(=O)c1ccc([C@H]2Nc3ccc(S(=O)(=O)Nc4ccc(C)cc4)cc3[C@H]3C=CC[C@H]32)cc1`: the Potency entry (with Furin (Homo sapiens); in [2]) was “inactive” each time. Further, the Potency in [1] was 25.1 µM (active); in test [5], 100 µM (active).
`Cc1oc2c(cc(NS(=O)(=O)c3ccc(Br)cc3)c3ccccc32)c1C(=O)OCc1ccccc1`: the Potency result (in the test with Furin (Homo sapiens); in test [2]) was “inactive” each time. Besides, the Potency is 31.6 µM (active) in [1], 39.8 µM (active) in test [3] and 63.1 µM (active) in [5].
As for `Cc1c(Cl)cccc1NC(=O)CSc1ncccc1C(=O)Oc1ccccc1Cl`, the Potency entry (with Furin (Homo sapiens); in test [1]; in test [3]; in test [6]) was “inactive” throughout.
Consider `O=C(Nc1ccccc1C(=O)OCc1cc(=O)n2nc(C3CC3)sc2n1)c1ccc(Cl)cc1`, for which the Potency with Furin (Homo sapiens) is 41.8 µM (active). For the same compound, the Potency result in test [1], in test [3] and in test [6] was “inactive” each time.
On to `O=C(O)c1cc(-n2c(/C=C\c3ccc(F)cc3)nc3ccccc3c2=O)ccc1Cl`, for which the Potency result (with Furin (Homo sapiens); in test [2]; in test [6]) was “inactive” in each case. The Potency was 39.8 µM (active) in test [1], 200 µM (active) in test [4] and 141 µM (active) in test [5].
